Data on 13 compounds can be found in PubChem BioAssay.

The subject of assay [1] is XIP peptide (Xip251-270) binding. Nature of the assay: XIP fragment 251-270 binding compounds – biochemical, small-molecule microarray, fluorescence 635/667 nm, 0.1 µg/mL protein, primary screen (AID 1182). Conditions: fluorescent protein binding, 635 nm, higher = more signal, called active from +8 up or from −8 down.
Another assay relates to XIP peptide (Xip251-270). Nature of the assay: compounds binding XIP fragment 251-270 – biochemical, small-molecule microarray, fluorescence 635/667 nm, 0.5 µg/mL protein, primary screen (AID 1183). Conditions: fluorescence 635 nm, higher = more signal.
A short description of assay [2]: blood-stage malaria parasite viability loss – strain 3D7, DAPI fluorescence, 100 nL, primary screen (AID 1184).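 Further: parasites grown inside human red blood cells in medium with human serum.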 The settings on record: P. falciparum 3D7 growth, 3 d, higher = more signal.
The target in assay [3] is Homeobox protein Hox-A13 (Mus musculus) (UniProt Q62424). Kind of assay: disruptors of Hoxa13 oligonucleotide interaction – biochemical, fluorescence polarization, labeled oligonucleotide, primary screen (AID 1185). The settings on record: Hoxa13:DNA binding, 15 min, higher = more signal, called active from +8 up or from −8 down. A general note: In fluorescence polarisation assays a small probe gives low polarisation when free and higher when bound to something large.
Chain of Homeobox protein Hox-A13 (Mus musculus) (Q62424 whole entry, looked up): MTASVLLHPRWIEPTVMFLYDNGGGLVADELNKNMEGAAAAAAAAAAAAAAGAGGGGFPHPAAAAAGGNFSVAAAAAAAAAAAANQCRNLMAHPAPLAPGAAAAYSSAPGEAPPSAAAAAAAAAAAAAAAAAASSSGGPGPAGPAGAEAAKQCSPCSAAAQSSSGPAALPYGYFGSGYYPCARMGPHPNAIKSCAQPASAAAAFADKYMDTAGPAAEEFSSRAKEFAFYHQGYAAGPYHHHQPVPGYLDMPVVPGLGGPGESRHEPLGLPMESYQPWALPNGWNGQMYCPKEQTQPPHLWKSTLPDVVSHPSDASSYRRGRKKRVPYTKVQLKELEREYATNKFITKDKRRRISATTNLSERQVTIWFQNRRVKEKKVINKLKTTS

Assay [4] can be described thus: blockers of DNA damage checkpoint Chk1 activation – imaging, HeLa, hydroxyurea, phospho-Chk1 antibody, percent positive cells, primary screen (AID 1186). The settings on record: hydroxyurea-induced phospho-Chk1 immunofluorescence imaging, higher = more signal.
A short description of assay [5]: blockers of DNA damage checkpoint Chk1 activation – imaging, HeLa, hydroxyurea, phospho-Chk1 nuclear intensity, primary screen (AID 1187). The settings on record: hydroxyurea-induced phospho-Chk1 immunofluorescence imaging, higher = more signal.

The source made the active and inactive calls. Unless noted, how the calls were made is not given here.

Regarding `COCCOC(=O)N1C(=O)[C@@]2(c3cc(C#CC4=CCCCC4)ccc31)[C@H](C(=O)NC[C@H](O)c1ccccc1)[C@H]1C(=O)O[C@H](c3ccccc3)[C@H](c3ccccc3)N1[C@@H]2c1ccccc1OCCO`, the composite z-score in assay [1] was 0.51 (inactive); in the assay with XIP peptide (Xip251-270) it was 0.681. The z-score is -2.02 in assay [2], 1.22 (inactive) in assay [3], 0.443 (inactive) in assay [4] and 0.384 (inactive) in assay [5].
Consider `CC(=O)NCCCC[C@@H]1NC(=O)[C@@H]2C[C@H](C(=O)NCCCCCCN(C)C)[C@H](c3ccc(O)cc3)N2C1=O`, for which the values for the composite z-score (in assay [1]; in the assay with XIP peptide (Xip251-270)) were 1.9 (inactive) and 0.852, respectively. Further, the z-score was -0.289 in assay [2], -0.0113 (inactive) in assay [3], 0.313 (inactive) in assay [4] and 0.54 (inactive) in assay [5].
Turning to `C=CCOC(=O)[C@@H]1[C@H]2C(=O)O[C@H](c3ccccc3)[C@H](c3ccccc3)N2[C@H](c2ccc(OCCOC(=O)[C@H]3C[C@H]4C(=O)N[C@@H](CCCCNC(C)=O)C(=O)N4[C@H]3c3ccc(O)cc3)cc2)[C@@]12C(=O)Nc1ccc(I)cc12`, the composite z-score in assay [1] was 0.393 (inactive); with XIP peptide (Xip251-270), 0.566. For the same compound, the z-score in assay [2] is -1.78; in assay [3] it was 0.32 (inactive); in assay [4] it was 0.293 (inactive); in assay [5] it was -0.568 (inactive).
Take `O=C1C[C@@](C(=O)NCCN2CCOCC2)(c2ccc([N+](=O)[O-])cc2)[C@@H](c2ccc(CO)cc2)N1C1CCCCC1`: the composite z-score in assay [1] was 1.01 (inactive); with XIP peptide (Xip251-270) it was 0.818. For the same compound, the z-score in assay [2] is -1.6; in assay [3] it was -4.21 (inactive); in assay [4], -0.0132 (inactive); in assay [5], 0.434 (inactive).
Regarding `CCCC/C=C/[C@H]([C@@H](O)Cc1ccccc1)N(CC#Cc1ccccc1)Cc1ccccc1Br`, the composite z-score in assay [1] was 0.227 (inactive); in the assay on XIP peptide (Xip251-270) it was -1.26. Further, the z-score in assay [2] is -0.972; in assay [3] it was 0.453 (inactive); in assay [4] it was -0.138 (inactive); in assay [5] it was -0.0836 (inactive).
`CC(C)N1CC=CC23O[C@@H]4/C=C\CCCOC(=O)C4[C@H]2C(=O)N(CCCCCO)[C@@H]3C1=O` (stereo partly drawn): the values for the composite z-score (in assay [1]; with XIP peptide (Xip251-270)) were -0.301 (inactive) and -1.95, respectively. Also, the z-score in assay [2] was -0.426; in assay [3], -4.61 (inactive); in assay [4], -0.261 (inactive); in assay [5], -0.128 (inactive).
As to `CCCC=C(CCC)[C@@H](NS(=O)(=O)c1ccc(-c2ccccc2)cc1)c1ccc(C(=O)OC)cc1`, the composite z-score in assay [1] is 0.046 (inactive); in the assay with XIP peptide (Xip251-270), -0.203. The z-score in assay [2] is -1.37; in assay [3] it was -1.02 (inactive); in assay [4] it was -0.361 (inactive); in assay [5], -0.761 (inactive).
As for `CCCC=C(CCC)[C@@H](NS(=O)(=O)c1cccc(C(F)(F)F)c1)c1ccc(C(=O)OC)cc1`, the composite z-score in assay [1] was 0.0637 (inactive); in the assay with XIP peptide (Xip251-270) it was 0.377. For the same compound, the z-score in assay [2] was 0.551; in assay [3], -1.64 (inactive); in assay [4], 0.0948 (inactive); in assay [5], -0.275 (inactive).
Consider `CC(C)[Si](OCC[C@H]1O[C@]2(C(=O)N(Cc3ccccc3)c3ccccc32)[C@@H](C)[C@@H]1[Si](C)(C)O)(C(C)C)C(C)C`, for which the composite z-score was -0.177 (inactive) in assay [1] and 0.457 in the assay on XIP peptide (Xip251-270). Further, the z-score in assay [2] was -1.94; in assay [3], -0.292 (inactive); in assay [4], -0.558 (inactive); in assay [5], -0.322 (inactive).
For the compound `Cc1ccc(N2C(=O)c3ccccc3[C@](C)(C(=O)NCC(C)C)[C@@H]2c2ccc(CO)cc2)nc1`, the values for the composite z-score (in assay [1]; in the assay on XIP peptide (Xip251-270)) were -0.223 (inactive) and -0.662, respectively. For the same compound, the z-score was 0.11 in assay [2], -2 (inactive) in assay [3], 0.341 (inactive) in assay [4] and 0.123 (inactive) in assay [5].
Take `COc1ccc(CCN2C(=O)[C@@]3(c4ccc([N+](=O)[O-])cc4)CC(=O)N(CC45CC6CC(CC(C6)C4)C5)[C@@H]3c3ccc(CO)cc32)cc1`: the composite z-score is -0.038 (inactive) in assay [1] and 0.93 in the assay with XIP peptide (Xip251-270). Further, the z-score in assay [2] is -1.07; in assay [3] it was -2.14 (inactive); in assay [4] it was 0.33 (inactive); in assay [5] it was 0.522 (inactive).
Consider `C=CCC(OC(C)=O)[C@@H]1[C@@H](N(Cc2ccc(-c3ccccc3)cc2)C(=O)c2ccc(C)cc2)c2cc(OCCCO)ccc2N1C(=O)c1ccc(-c2ccccc2)cc1` (stereo partly drawn), for which the composite z-score in assay [1] was -0.0684 (inactive); in the assay on XIP peptide (Xip251-270), -0.322. The z-score in assay [2] is -2.66; in assay [3], -1.35 (inactive); in assay [4], 0.0807 (inactive); in assay [5], 0.582 (inactive).
Take `CO[C@]12C=C(Br)[C@@H](C[C@@H]1c1ccccc1)[C@@]1(CO1)C2=O`: the composite z-score in assay [1] is 0.484 (inactive); in the assay on XIP peptide (Xip251-270) it was 0.521. In addition, the z-score in assay [2] was -1.03; in assay [3], -0.507 (inactive); in assay [4], -0.655 (inactive); in assay [5], -0.337 (inactive).
